Source: PubChem BioAssay AID602283 (Johns Hopkins Ion Channel Center, 2012)
Hit rate of the full screen: of about 1,100 compounds, about 940 (85%) were called active.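 Rule for the calls: active = inhibition exceeding 3 SD of buffer-only control wells (cut at about 26% in these data); inactive = the rest.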 So high a share suggests a set chosen from earlier hits. Only a sample is shown.

Test: M3R calcium signalling without RGS4 expression – cell-based, HEK293 M3R, non-induced RGS4, Fluo-4 calcium, counter-screen for RGS4 activator project, primary screen (AID 602283);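 note: percent drop in integrated peak-minus-baseline over baseline Fluo4 ratio after carbachol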
Conditions: HEK293 M3R non-induced RGS4, Fluo4 calcium flux; at 10 µM; hits give high values; after carbachol challenge at its EC90

SMILES	inhibition
C=CC12CN(C)[C@@H]3C4CO[C@H](C[C@H]41)[C@]1(C(=O)Nc4ccccc41)[C@@H]32 (some centres not stated)	83.8% (active)
CC(C)Oc1cccc(C(=O)C2CCCN(C3CCOCC3)C2)c1 (configuration not stated)	83.8% (active)
